Assay results as given in PubChem BioAssay AID1159580 (chemical genetic matrix, 2015).
Values joined by “and” are separate entries in the source; they are usually repeats but may differ in a detail not shown here. Identical values can stand only once. Hit rate of the full screen: of about 5,500 compounds, about 2,000 (36%) were called active. About 18% were inconclusive and are not listed. Cut-off read from the data, not from the text of the source: active = normalized growth mostly below about 0.91 (no sharp cut-off); inconclusive = no clear call, values can overlap the other calls; inactive = mostly above about 0.92. The list shows a part of the results. Some structures have more than one record in an assay (separate samples or runs), and their calls can disagree.

Assay: chemical genetic growth profiling, strain panel (AID 1159580);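 note: tested at 20 µM; growth read once vehicle control cultures reached saturation at 30 °C; 1 = growth at the plate median or of vehicle wells; lower values mean less growth of the strain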
Settings: growth OD

Measured: normalized growth

O=C1CCc2cc(OCCCCc3nnnn3C3CCCCC3)ccc2N1
inactive: S. cerevisiae deletion strains, locus YKL009W, strain mrt4, stronger effect = lower value 1 | S. cerevisiae deletion strains, locus YKL068W, stronger effect = lower value 1 | S. cerevisiae deletion strains, locus YKL085W, strain MDH1 (second series), stronger effect = lower value 1.01 | S. cerevisiae deletion strains, locus YKL085W, strain MDH1, stronger effect = lower value 1.01 | S. cerevisiae deletion strains, locus YKL160W, strain elf1, stronger effect = lower value 0.987 | S. cerevisiae deletion strains, locus YKL190W, strain CNB1, stronger effect = lower value 1.01 | S. cerevisiae deletion strains, locus YKR001C, strain vps1, stronger effect = lower value 0.993 | S. cerevisiae deletion strains, locus YKR026C, strain gcn3, stronger effect = lower value 0.979 | S. cerevisiae deletion strains, locus YKR091W, strain srl3, stronger effect = lower value 0.99 | S. cerevisiae deletion strains, locus YLL001W, strain dnm1, stronger effect = lower value 0.984 | S. cerevisiae deletion strains, locus YLL026W, stronger effect = lower value 0.993 | S. cerevisiae deletion strains, locus YLL041C, strain sdh2, stronger effect = lower value 0.991 | S. cerevisiae deletion strains, locus YLR027C, strain aat2, stronger effect = lower value 0.978 | S. cerevisiae deletion strains, locus YLR039C, strain RIC1, stronger effect = lower value 0.972 | S. cerevisiae deletion strains, locus YLR058C, strain SHM2, stronger effect = lower value 1.01 | S. cerevisiae deletion strains, locus YLR102C, strain apc9, stronger effect = lower value 0.999 | S. cerevisiae deletion strains, locus YLR113W, strain HOG1, stronger effect = lower value 0.983 | S. cerevisiae deletion strains, locus YLR221C, strain rsa3, stronger effect = lower value 0.984 | S. cerevisiae deletion strains, locus YLR258W, strain gsy2, stronger effect = lower value 0.986 | S. cerevisiae deletion strains, locus YLR262C, strain YPT6 (second series), stronger effect = lower value 0.876 | S. cerevisiae deletion strains, locus YLR262C, strain YPT6, stronger effect = lower value 0.998 | S. cerevisiae deletion strains, locus YLR268W, strain sec22, stronger effect = lower value 0.999 | S. cerevisiae deletion strains, locus YLR320W, strain mms22, stronger effect = lower value 0.976 | S. cerevisiae deletion strains, locus YLR330W, strain CHS5, stronger effect = lower value 1.01 | S. cerevisiae deletion strains, locus YLR342W, strain FKS1 (second series), stronger effect = lower value 0.987 | S. cerevisiae deletion strains, locus YLR342W, strain FKS1, stronger effect = lower value 0.985 | S. cerevisiae deletion strains, locus YLR357W, strain rsc2, stronger effect = lower value 0.956 | S. cerevisiae deletion strains, locus YLR370C, strain arc18, stronger effect = lower value 0.99 | S. cerevisiae deletion strains, locus YLR371W, strain rom2, stronger effect = lower value 0.995 | S. cerevisiae deletion strains, locus YLR384C, strain iki3, stronger effect = lower value 0.972 | S. cerevisiae deletion strains, locus YLR418C, strain cdc73, stronger effect = lower value 1 | S. cerevisiae deletion strains, locus YML016C, strain PPZ1, stronger effect = lower value 1.01 | S. cerevisiae deletion strains, locus YML032C, strain rad52, stronger effect = lower value 1.02 | S. cerevisiae deletion strains, locus YML120C, strain ndi1, stronger effect = lower value 0.994 | S. cerevisiae deletion strains, locus YML124C, strain tub3, stronger effect = lower value 0.992 | S. cerevisiae deletion strains, locus YMR058W, strain fet3, stronger effect = lower value 1 | S. cerevisiae deletion strains, locus YMR078C, strain ctf18, stronger effect = lower value 0.998 | S. cerevisiae deletion strains, locus YMR125W, strain sto1, stronger effect = lower value 0.999 | S. cerevisiae deletion strains, locus YMR129W, stronger effect = lower value 0.985 | S. cerevisiae deletion strains, locus YMR205C, strain PFK2, stronger effect = lower value 0.989 | S. cerevisiae deletion strains, locus YMR223W, strain ubp8, stronger effect = lower value 0.991 | S. cerevisiae deletion strains, locus YMR231W, strain pep5, stronger effect = lower value 0.996 | S. cerevisiae deletion strains, locus YMR307W, strain GAS1, stronger effect = lower value 0.946 and 0.993 | S. cerevisiae deletion strains, locus YNL067W, strain RPL9B, stronger effect = lower value 1.03 | S. cerevisiae deletion strains, locus YNL071W, strain lat1, stronger effect = lower value 1 | S. cerevisiae deletion strains, locus YNL128W, strain TEP1, stronger effect = lower value 1.01 | S. cerevisiae deletion strains, locus YNL153C, strain GIM3, stronger effect = lower value 1.01 | S. cerevisiae deletion strains, locus YNL175C, strain NOP13, stronger effect = lower value 1.03 | S. cerevisiae deletion strains, locus YNL183C, strain NPR1, stronger effect = lower value 0.966 | S. cerevisiae deletion strains, locus YNL197C, strain WHI3, stronger effect = lower value 1.01 | S. cerevisiae deletion strains, locus YNL209W, strain ssb2, stronger effect = lower value 0.998 | S. cerevisiae deletion strains, locus YNL224C, strain SQS1, stronger effect = lower value 1 | S. cerevisiae deletion strains, locus YNL233W, strain BNI4, stronger effect = lower value 1.01 | S. cerevisiae deletion strains, locus YNL248C, strain rpa49, stronger effect = lower value 0.999 | S. cerevisiae deletion strains, locus YNL250W, strain rad50, stronger effect = lower value 0.992 | S. cerevisiae deletion strains, locus YNL271C, strain bni1, stronger effect = lower value 1 | S. cerevisiae deletion strains, locus YNL298W, strain CLA4, stronger effect = lower value 1 | S. cerevisiae deletion strains, locus YNL307C, strain MCK1, stronger effect = lower value 0.982 | S. cerevisiae deletion strains, locus YNL322C, strain KRE1 (second series), stronger effect = lower value 0.988 | S. cerevisiae deletion strains, locus YNL322C, strain KRE1, stronger effect = lower value 1.01 | S. cerevisiae deletion strains, locus YNR049C, strain mso1, stronger effect = lower value 0.998 | S. cerevisiae deletion strains, locus YNR052C, strain pop2, stronger effect = lower value 1 | S. cerevisiae deletion strains, locus YOL006C, strain TOP1, stronger effect = lower value 1.01 | S. cerevisiae deletion strains, locus YOL012C, strain htz1 1.15 | S. cerevisiae deletion strains, locus YOL147C, strain pex11, stronger effect = lower value 0.991 | S. cerevisiae deletion strains, locus YOR001W, strain rrp6, stronger effect = lower value 0.992 | S. cerevisiae deletion strains, locus YOR061W, strain CKA2, stronger effect = lower value 1 | S. cerevisiae deletion strains, locus YOR069W, strain VPS5, stronger effect = lower value 1 | S. cerevisiae deletion strains, locus YOR070C, strain gyp1, stronger effect = lower value 0.995 | S. cerevisiae deletion strains, locus YOR080W, strain dia2, stronger effect = lower value 0.984 | S. cerevisiae deletion strains, locus YOR083W, strain WHI5 (second series), stronger effect = lower value 0.993 | S. cerevisiae deletion strains, locus YOR083W, strain WHI5, stronger effect = lower value 0.987 | S. cerevisiae deletion strains, locus YOR106W, strain vam3, stronger effect = lower value 0.977 | S. cerevisiae deletion strains, locus YOR136W, strain idh2, stronger effect = lower value 0.983 | S. cerevisiae deletion strains, locus YOR144C, strain elg1, stronger effect = lower value 0.995 | S. cerevisiae deletion strains, locus YOR184W, strain ser1, stronger effect = lower value 1.02 | S. cerevisiae deletion strains, locus YOR231W, strain MKK1, stronger effect = lower value 0.974 | S. cerevisiae deletion strains, locus YOR265W, strain rbl2, stronger effect = lower value 0.987 | S. cerevisiae deletion strains, locus YOR270C, strain vph1, stronger effect = lower value 0.991 | S. cerevisiae deletion strains, locus YOR290C, strain snf2, stronger effect = lower value 1 | S. cerevisiae deletion strains, locus YOR316C, strain cot1, stronger effect = lower value 1 | S. cerevisiae deletion strains, locus YPL051W, strain arl3, stronger effect = lower value 0.983 | S. cerevisiae deletion strains, locus YPL055C, strain LGE1, stronger effect = lower value 1.06 | S. cerevisiae deletion strains, locus YPL078C, strain atp4, stronger effect = lower value 0.977 | S. cerevisiae deletion strains, locus YPL106C, strain sse1, stronger effect = lower value 1.01 | S. cerevisiae deletion strains, locus YPL240C, strain hsp82, stronger effect = lower value 0.982 | S. cerevisiae deletion strains, locus YPL241C, strain CIN2, stronger effect = lower value 1 | S. cerevisiae deletion strains, locus YPL256C, strain CLN2, stronger effect = lower value 0.985 | S. cerevisiae deletion strains, locus YPR119W, strain clb2, stronger effect = lower value 0.998 | S. cerevisiae deletion strains, locus YPR141C, strain kar3, stronger effect = lower value 1 | S. cerevisiae deletion strains, locus YPR163C, strain tif3, stronger effect = lower value 0.978 | S. cerevisiae deletion strains, locus YPR167C, strain met16, stronger effect = lower value 0.996 | S. cerevisiae deletion strains, strain wtn01, stronger effect = lower value 1.01 | S. cerevisiae strains, strain wild type, stronger effect = lower value 1.01
1.01 (inactive) and 0.0868 (active): S. cerevisiae deletion strains, locus YMR263W, strain SAP30, stronger effect = lower value
